ALDH1A1 block: qHTS Assay for Inhibitors of Aldehyde Dehydrogenase 1 (ALDH1A1). Aldehyde dehydrogenase 1A1 (Homo sapiens), P00352. Purified ALDH1A1, NADH fluorescence, propionaldehyde substrate. Potency, µM (doses to about 75.3 µM), without a hit: at the highest dose activity, negative = inhibition, hits mostly inhibitors. actives 7.3% (n = 220,000). AID 1030, 2008;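 further: plate controls were no enzyme wells and a reference inhibitor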
Lamin A splicing: qHTS Assay for Modulators of Lamin A Splicing | HeLa LMNA splicing GFP/RFP minigene ratio, 48 h | Potency, µM (titrated, usually from 46.1 µM), without a hit: at the top dose ratio change, negative = inhibition, hits mostly inhibitors | actives 0.01% (n = 200,000) | AID 1487, 2009; active means well fitted inhibition curve with a large enough effect in the signal ratio, with a control signal flat, not every such curve was filed as active; inconclusive means small, poorly fitted or top-dose-only effect, or effect the other way, or a change in a side signal; the % refers to the signal ratio; further: on the % scale 0 is the no-effect control and ±100 the full control effect
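S3 HeLa stable clones carrying a lamin A-EGFP splicing minigene plus DsRed2 were seeded at 600 cells/well in Opti-MEM with 2% FBS, pin-dosed and incubated 48 h at 37°C. Acumen cytometry (488 nm) gave the GFP/RFP total-intensity ratio.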
HTT ATP protect: qHTS Multiplex Assay to Identify Dual Action Probes in a Cell Model of Huntington: Cytoprotection (ATP). actives 0.14% (n = 230,000). AID 1471, 2008. Potency, µM (doses to about 56.4 µM), without a hit: cytoprotection (ATP increase), usual class: activators. PC12 HTT-Q103 induced, cytoprotection, ATP luminescence, 40 h; active means well fitted curve in the direction sought with a large enough effect; inconclusive means small, poorly fitted or top-dose-only effect, or another doubt; inactive means no such curve, though single readings can be large; an effect the other way counts as inactive or inconclusive; further: % of control where 0% means no effect; nearly all actives have a fitted effect of over 45% in size
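Stable PC12 Q103-GFP cells in serum-supplemented, phenol red-free DMEM; induction by tebufenozide at 100 nM final; compound dose series; cell viability quantified luminescently from ATP.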
JMJD2E inh: qHTS Assay for Inhibitors of Human Jumonji Domain Containing 2E (JMJD2E). AID 2147, 2009. Lysine-specific demethylase 4E (Homo sapiens), B2RXH2. Potency, µM (series often up to 57.1 µM), without a hit: top-dose activity change, negative = inhibition, usual class: inhibitors. actives 1.6% (n = 230,000). JMJD2E catalytic domain, FDH-coupled NADH fluorescence (FDH is formaldehyde dehydrogenase);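 further: 0% = wells with enzyme and -100% = buffer wells without enzyme; nearly all actives have a fitted effect of over 50% in size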
Target sequence (B2RXH2 1-337 limits assumed): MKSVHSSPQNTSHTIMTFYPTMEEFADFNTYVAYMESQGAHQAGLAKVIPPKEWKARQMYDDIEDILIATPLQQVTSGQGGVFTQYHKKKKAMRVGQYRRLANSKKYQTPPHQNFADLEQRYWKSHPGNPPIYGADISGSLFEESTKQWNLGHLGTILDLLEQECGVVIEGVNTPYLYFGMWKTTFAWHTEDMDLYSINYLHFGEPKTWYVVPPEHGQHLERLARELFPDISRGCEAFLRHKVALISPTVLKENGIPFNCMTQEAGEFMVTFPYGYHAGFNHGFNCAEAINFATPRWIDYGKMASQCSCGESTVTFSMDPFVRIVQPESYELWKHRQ
HTT aggregate: qHTS Multiplex Assay to Identify Dual Action Probes in a Cell Model of Huntington: Aggregate Formation (GFP). PC12 HttQ103-GFP aggregates, Acumen cytometry, 40 h. Potency, µM (titrated, usually from 46.1 µM), for the others: at the highest dose activity change, negative = inhibition, most hits filed as inhibitors. actives 1.1% (n = 220,000). AID 1688, 2009; active means well fitted curve in the direction sought with a large enough effect; inconclusive means small, poorly fitted or top-dose-only effect, or another doubt; inactive means no such curve, though single readings can be large; an effect the other way counts as inactive or inconclusive; further: on the % scale 0 is the no-effect control and ±100 the full control effect; nearly all actives have a fitted effect of over 60% in size
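Ecdysone-promoter PC12 model expressing HTT exon 1 Q103 fused to GFP, induced by tebufenozide at 100 nM final. Compounds titrated; aggregates sized 1–25 µm scored on a 488 nm laser cytometer.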
HPGD inh: qHTS Assay for Inhibitors of HPGD (15-Hydroxyprostaglandin Dehydrogenase). 15-hydroxyprostaglandin dehydrogenase [NAD(+)] (Homo sapiens), P15428. purified HPGD, NADH fluorescence kinetic, PGE2 substrate. Potency, µM, inactives show top-dose activity change, negative = inhibition, actives largely listed as inhibitors. actives 4.3% (n = 150,000); further: on the % scale 0 is the no-effect control and ±100 the full control effect
Target sequence (P15428 whole entry, looked up): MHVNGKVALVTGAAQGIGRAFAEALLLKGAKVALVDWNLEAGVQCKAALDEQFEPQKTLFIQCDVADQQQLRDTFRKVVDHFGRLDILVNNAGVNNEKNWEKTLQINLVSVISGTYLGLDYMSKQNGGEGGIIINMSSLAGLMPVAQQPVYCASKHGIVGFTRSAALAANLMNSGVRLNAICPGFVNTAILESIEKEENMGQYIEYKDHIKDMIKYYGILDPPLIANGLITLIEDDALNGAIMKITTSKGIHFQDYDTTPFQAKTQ
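NADH formation kinetics: reaction with 30 uM PGE2 and 1 mM NAD+ (final), 20 nM enzyme, Tris-HCl pH 8 with Tween 20, after 15 min compound preincubation at room temperature. Fluorescence change, last versus first of five reads.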
The depositor's hits bear a star; ? = inconclusive; nt = no result given; ! = repeats disagree; [ ] = dose if it differs, or a comment. Compounds with a hit are over-represented: about 9.2% of the library has one in this group of screens. Unless noted, the call rests on the fitted dose curve; in most records, active means well fitted inhibition curve with a large enough effect (not every such curve was filed as active); inconclusive means small, poorly fitted or top-dose-only effect, or another doubt; inactive means no such curve, though single readings can be large or run the other way. Potency means the concentration at half of the fitted maximal effect.

SMILES	ALDH1A1 block	Lamin A splicing	HTT ATP protect	JMJD2E inh	HTT aggregate	HPGD inh
CCOC(=O)C1(CCCc2ccccc2)CCN(C(=O)c2cnc(C)cn2)CC1	4.47µM*	nt	0.6%[10 µM]	1.6%	-3.5%[9.22 µM]	nt
Cn1c(=O)c2[nH]c(N=Nc3ccc(N)cc3N)nc2n(C)c1=O	nt	nt	-20.4%[10 µM]	?	-4.3%[9.22 µM]	nt
CCn1c(SCC(=O)N/N=C/c2ccccc2OCC(=O)O)nnc1-c1ccc(C)cc1	nt	nt	6.0%[10 µM]	-11.9%	4.3%[9.22 µM]	nt
COc1ccc(CCNC(=O)COC(=O)c2cnc(C)cn2)cc1OC	12.6µM*	5.8%	13.4%	1.7%	19.4%	7.8%
CCCCCCCCCCC(C)(C)C(=O)Nc1c(OC)cc(OC)cc1OC	-8.1%	nt	-46.5%	?	nt	-10.6%
COc1ccc(NC(=O)CSc2nnc(Cc3cccn3C)n2-c2ccc(F)cc2)cc1	?	-11.5%	-13.4%	-6.6%	-2.6%	1.7%
CCOC(=O)CSc1nc2cc(C(=O)N3CCCC3)ccc2c(=O)n1Cc1ccccc1	25.1µM*	-3.0%	5.3%	-7.9%	2.7%	-4.9%
CCc1nc(OCC(=O)c2ccccc2)c(C#N)c2c1COC(C)(C)C2	6.31µM*	-3.6%	-52.0%	-2.4%	-19.2%	-12.6%
CCCCOc1ccc(/C=C/C(=O)NC2=Nc3ccccc3NC(C)=C2C(=O)OCC)cc1OC	?	nt	-16.2%	?	-8.4%	nt
Cc1ccccc1S(=O)(=O)O[C@@H]1NS(=O)(=O)c2ccccc21	17.5%[13.5 µM]	nt	10.6%[10 µM]	nt	nt	0.7%
CN=C1S/C(=C\c2ccc(N3CCOCC3)cc2C)C(=O)N1C	7.9%	-10.1%	-24.6%[10 µM]	-1.6%	4.7%	-15.6%
COC(=O)N1[C@H](Cc2ccccc2)C=C[C@]1(C)C(=O)O	-10.0%	0.4%	-5.4%	-5.8%	0.6%	-13.7%
Cc1ccccc1CSCC(=O)NC(=O)NCc1ccco1	25.1µM*	4.9%	3.6%[10 µM]	-2.0%	-8.0%[9.22 µM]	-29.1%
CN(C)c1ccc(C2N([C@H](C#N)c3ccc(N(C)C)cc3)CCCN2[C@@H](C#N)c2ccc(N(C)C)cc2)cc1 (stereo partly drawn)	1µM*	nt	-7.3%[10 µM]	nt	nt	-7.4%
Cc1ccc(N2C(=O)c3ccccc3C2C(=O)c2ccc(O)cc2O)cc1 (stereo not drawn)	-3.2%	?	31.5%[10 µM]	20µM*	10.2%	-19.3%
Cc1ccc(C(=O)OCc2nnc(-c3ccccc3)o2)o1	-6.5%	5.6%	11.2%	-2.3%	9.6%	7.08µM*
Cc1ccc(S(=O)(=O)N2CCN(CC(=O)N/N=C/c3ccc(C)o3)CC2)cc1	?	-8.1%	14.6%[10 µM]	3.5%	-12.9%	-6.5%
COc1ccc(OC)c(C(=O)COC(=O)CNC(=O)C2CCCCC2)c1	-5.3%	1.6%	4.3%	6.0%	13.4%	-15.8%
Cc1ccc2c(c1)N(CC(=O)NCc1cccc(Cl)c1)C(=O)c1cccnc1O2	nt	-7.2%[46 µM]	nt	nt	nt	nt
CC1Cc2ccccc2N1C(=O)CN1C(=O)C(=O)N(Cc2ccccc2)C1=O (stereo not drawn)	31.6µM*	14.7%	-4.9%	6.9%	17.9%[9.22 µM]	-21.1%
COCC(=O)N(Cc1cc2cc(OC)ccc2[nH]c1=O)c1ccccc1	?	-12.8%	0.2%[10 µM]	?	12.6%	?
Fc1cccc(Nc2cc(-n3cccn3)ncn2)c1	-1.7%	?	9.7%[10 µM]	?	12.6µM*	-9.4%
CCOC(=O)C1=C(c2ccccc2)NC(SCC(=O)NC2CCCCC2)=C(C#N)C1c1ccco1 (stereo not drawn)	17.8µM*	3.5%	-11.8%[0.074 µM]	?	?	-27.6%
CN1CCN(c2nc3c(c(=O)[nH]c(=O)n3C)n2CCSc2nnnn2-c2ccccc2)CC1	nt	nt	-1.1%[10 µM]	0.7%	4.1%[9.22 µM]	nt
Cc1ccccc1NC(=O)Nc1ccccc1C(N)=O	5.1%	nt	-30.2%	-3.9%	-17.9%	nt
O=C(CCl)c1ccc2[nH]c(=O)oc2c1	0.282µM*	-3.7%[46 µM]	24.6%[10 µM]	?	3.3%[9.22 µM]	nt
O=C(CN(Cc1ccccc1Cl)C(=O)c1ccc(CN2CCOCC2)o1)NCc1ccccc1	12.6µM*	-2.8%	-14.6%[10 µM]	-4.2%	2.4%	-11.1%

From PubChem
